Compound activity: PubChem BioAssay, several laboratories
PKA-R1A act = PKA-R1A complex activation. 340,000 tested, 0.083% active. PKA-R1A dissociation, Cy5-IP20 fluorescence polarization; scaled: DMSO 0%, 113 µM cGMP 100%. activation, % at 11.4 µM;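 active means percent activation above the mean of all tested compounds plus 3 SD, cut at about 19% in these data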;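 further: higher means more PKAc released from R1A so a rise in polarization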
ANO1 activ = activates or potentiates the mouse TMEM16A chloride channel; AID 623877; HEK293 TMEM16A/YFP-H148Q/I152L, iodide quench fluorescence; stronger effect = lower value; Q8BHY3; 340,000 tested, 0.3% active; B-score at 10 µM;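 active means fluorescence-ratio B-score plate-corrected deviation score at least 3 library SD below zero, with starting fluorescence score within 5 deviations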;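 further: channel opened by trigger with iodide after compound preincubation; score built on the fluorescence ratio of max minus min over baseline; more negative score means more quench and so TMEM16A activation or potentiation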
Target sequence (Q8BHY3 whole entry, looked up): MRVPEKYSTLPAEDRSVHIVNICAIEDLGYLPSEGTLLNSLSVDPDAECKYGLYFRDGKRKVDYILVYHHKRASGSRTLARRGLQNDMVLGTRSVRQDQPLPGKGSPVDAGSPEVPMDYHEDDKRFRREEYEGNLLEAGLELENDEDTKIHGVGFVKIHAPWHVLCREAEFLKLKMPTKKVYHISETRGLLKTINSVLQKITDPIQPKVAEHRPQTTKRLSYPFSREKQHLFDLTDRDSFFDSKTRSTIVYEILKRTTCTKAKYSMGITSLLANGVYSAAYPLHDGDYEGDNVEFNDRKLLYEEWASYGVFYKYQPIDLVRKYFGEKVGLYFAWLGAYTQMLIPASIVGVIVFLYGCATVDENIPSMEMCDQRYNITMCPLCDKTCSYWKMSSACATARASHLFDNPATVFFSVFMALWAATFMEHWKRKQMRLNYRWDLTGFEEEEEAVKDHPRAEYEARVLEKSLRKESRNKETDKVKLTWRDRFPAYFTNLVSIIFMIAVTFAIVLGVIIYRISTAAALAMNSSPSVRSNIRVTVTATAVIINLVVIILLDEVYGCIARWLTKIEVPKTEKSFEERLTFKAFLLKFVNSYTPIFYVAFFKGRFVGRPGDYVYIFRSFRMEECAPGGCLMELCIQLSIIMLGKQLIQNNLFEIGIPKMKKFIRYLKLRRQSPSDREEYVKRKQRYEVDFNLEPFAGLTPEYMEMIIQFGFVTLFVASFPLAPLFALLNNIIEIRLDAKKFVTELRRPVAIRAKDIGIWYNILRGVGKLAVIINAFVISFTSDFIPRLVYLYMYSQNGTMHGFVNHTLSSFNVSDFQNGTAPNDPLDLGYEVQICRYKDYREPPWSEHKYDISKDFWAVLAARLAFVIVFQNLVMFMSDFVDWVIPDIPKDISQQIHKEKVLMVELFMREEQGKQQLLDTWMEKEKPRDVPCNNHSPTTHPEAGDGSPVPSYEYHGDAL
CHT block = inhibitors of human choline transporter CHT; Q9GZV3; CHT-expressing cells, membrane potential dye, choline response; stronger effect = lower value; B-score at 10 µM; 310,000 tested, 0.86% active;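 active means B-score over 3 SD under the library average, and starting fluorescence ratio not unusually high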;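 further: choline stimulus applied at its EC90 after an EC20 pre-addition; B-score computed on integrated fluorescence ratio after choline addition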
CHT allo act = allosteric activators of human choline transporter CHT | CHT-expressing cells, membrane potential dye, choline EC20; stronger effect = higher value; LV-AA mutant CHT in HEK293 cells | 310,000 tested, 0.49% active | Q9GZV3 | B-score at 10 µM;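 active means initial fluorescence not abnormally high and integrated response B-score, plate-corrected, over 3 SD above library mean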
TMEM16A inh = inhibitors of mouse TMEM16A calcium-activated chloride channel; AID 588511; Q8BHY3; normalized B-score (activity score, 25-100; higher = stronger inhibition) at 10 µM; HEK293 TMEM16A/YFP iodide influx fluorescence, ionomycin; 310,000 tested, 1.2% active;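 active means ratio plate-corrected score three or more library SD toward inhibition, starting fluorescence score within five deviations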;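 further: score derived from kinetic fluorescence span divided by baseline fluorescence per well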
PKA-R2B activ = PKA-R2B complex activation. PKA-R2B holoenzyme dissociation, Cy5-IP20 fluorescence polarization; R2B truncated from residue 108, S112A mutant; 0% DMSO only, 100% 113 µM cGMP. activation, % at 11.4 µM. 340,000 tested, 0.079% active;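 active means activation above a cutoff set at the mean over all compounds plus 3 SD, cut at about 18% in these data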;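 further: higher means more holoenzyme dissociation and a rise in polarization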
* = called active by the depositor; i = inactive; nt = no result shown. The list is not random: actives were taken first. Their share in the collection is about 2.5%.

SMILES | PKA-R1A act | ANO1 activ | CHT block | CHT allo act | TMEM16A inh | PKA-R2B activ
CN(C)c1cc[n+](CC(=O)N2CCCc3ccccc32)cc1 | -6 | i | i | i | i | -3
Nc1ncnc2c1ncn2[C@@H]1O[C@H](CNC(=O)[C@@H]2C[C@H](F)CN2)[C@@H](O)[C@H]1O | 0 | nt | nt | nt | nt | -4
O=C(CCC(=O)NNC(=O)COc1ccc(Br)cc1Br)NCc1ccccc1 | nt | i | i | i | i | nt
Cc1c(N=Cc2nc3ccccc3[nH]2)c(=O)n(-c2ccccc2)n1C | -14 | -13* | i | i | i | -2
Cc1oc2ccc(OCc3ccc(Br)cc3)cc2c1C(=O)O | 10 | i | i | i | i | 3
COc1cc(C)ccc1OCCOCCOc1c(C)cc(C)cc1Br | -2 | i | i | i | 100* | 1
NC(=O)c1nc2c([nH]c1=O)CCCC2 | 3 | nt | nt | nt | nt | 6
O=C(Cc1ccccc1F)Nc1nc(-c2cccs2)cs1 | -7 | i | i | i | 25* | -2
CC(C)C[C@H](NC(=O)c1nc[nH]c1C(=O)N(C)Cc1ccccc1)C(=O)OCc1ccccc1 | 2 | i | i | i | i | -13
COc1ccc(CC(=O)Nc2cccc(-c3nnc(-c4cccc(C)c4)o3)c2)cc1OC | -3 | i | i | i | 100* | -2
COc1ccc(N=C2SC(CC(=O)Nc3ccccc3)C(=O)N2Cc2ccccn2)cc1 (centres undefined) | -8 | -5.8* | i | i | i | -11
COc1ccc(CCNC(=S)NCCc2ccc(OC)c(OC)c2)cc1OC | 13 | i | i | i | 25* | -3
CCN1C(=O)[C@@H]2[C@@H](c3ccc(-c4ccc(OC)cc4)c(OC)c3)N3CCCC[C@@]3(C(=O)OC)[C@@H]2C1=O | 1 | i | i | i | i | -9
CN(CC1CCCO1)S(=O)(=O)c1ccc(C(=O)Nc2ccc(S(N)(=O)=O)cc2)cc1 (centres undefined) | -20 | i | i | i | i | -14
CCC1=NN(C(=O)c2ccc([N+](=O)[O-])cc2)C(O)(c2ccccc2)C1 (centres undefined) | -6 | i | i | i | 25* | 10
COc1cccc(OCc2cc(C(=O)NCCN3CCCCC3CO)no2)c1 (centres undefined) | -2 | i | i | i | i | -7
CCCN1C(=O)c2ccccc2NC1c1ccc(Cl)c(Cl)c1 (centres undefined) | -11 | i | i | 7.3* | i | -9
COc1ccc(O)c(C(=O)c2cc(C#N)c(=O)n(-c3ccc(Cl)cc3)c2)c1 | -19 | -4.6* | i | i | i | -4
CCCCOc1ccc(-c2cc(C(=O)NNC(=S)NCC)c3ccccc3n2)cc1 | 0 | i | i | i | 100* | -11
CC(C)(C)c1ccc(NC(=O)COC(=O)CCN2C(=O)c3cccc([N+](=O)[O-])c3C2=O)cc1 | -6 | i | i | i | i | 2
CCC(NC(=O)Nc1nnc(C(F)(F)F)s1)(C(F)(F)F)C(F)(F)F | -1 | i | i | i | 100* | 3
COc1cccc(CN(C)C(=O)Cn2cc(C)c(=O)[nH]c2=O)c1 | -5 | nt | nt | nt | nt | 1
COC(=O)c1scc(C)c1NC(=O)Nc1ccccc1 | 3 | i | i | i | 25* | -2
O=S(=O)(Nc1cccnc1Cl)c1ccc(-c2ccccc2)cc1 | 2 | i | i | i | i | 2
O=C(CSc1nncn1-c1ccccc1)Nc1cc(Cl)cc(Cl)c1 | -11 | i | i | i | 25* | 1
SMILES | PKA-R1A act | ANO1 activ | CHT block | CHT allo act | TMEM16A inh | PKA-R2B activ
CC(=O)N1c2c(cc(Br)cc2S(=O)(=O)NCc2cccnc2)CC1C (centres undefined) | -8 | i | i | i | i | -4
Cc1cc([N+](=O)[O-])nn1CC(=O)NCc1ccccc1 | 1 | i | i | i | i | -2
Cc1cccc(NC(=O)CSCC(=O)N(C)Cc2ccc(Cl)c(Cl)c2)c1 | -16 | i | nt | nt | nt | 3
Cc1cc(C)cc(NC(=S)N(Cc2ccc(Br)cc2)Cc2ccc(C(=O)O)cc2)c1 | 8 | i | i | i | 25* | 2
Cc1ccc(Cn2c(=N)n(CC(=O)c3ccccc3)c3ccccc32)cc1 | -10 | i | i | i | 25* | -1
Cc1cc(C)nc(/N=C(\N)Nc2ccc(OCc3ccccc3)cc2)n1 | -5 | -7.8* | i | i | 100* | -5
COc1ccc(/C=C/C(=O)C2CC2)cc1COc1cccc(C)c1C | -3 | i | i | i | i | 0
Cc1ccc(NC(=O)CN(C)C(=O)c2cc(-c3cccs3)nn2-c2ccccc2)cc1 | -5 | i | nt | nt | nt | -6
Cc1ccc(N(C(=O)CNC(=O)c2ccco2)C(C(=O)NC2CCCC2)c2cccnc2)cc1F (centres undefined) | -3 | i | i | i | i | 2
COC(=O)c1ccc2c(c1)C(C)(C)C(/C=C/c1ccccc1O)=[N+]2C | -18 | i | i | 7.2* | i | -3
N#Cc1ccc(CNC(=O)N2CCOCC2)cc1 | -1 | i | nt | nt | i | 5
Cc1cccc(NC(=O)C2CCN(S(=O)(=O)c3c(C)c(C)cc(C)c3C)CC2)n1 | -4 | i | i | i | 100* | -11
CCOC(=O)c1cnc2ccc(OCC)cc2c1NCc1ccccc1OC | -7 | i | i | i | 100* | -2
Cc1ccc(S(=O)(=O)CCC(=O)N(C)C2CCCCC2)cc1 | -7 | i | i | i | i | 2
Cc1noc(NS(=O)(=O)c2ccc(NC(=O)c3cc(=O)c4ccccc4o3)cc2)c1C | -2 | i | i | i | i | 5
Cc1c(Cc2ccccc2)c(=O)oc2c(O)c(O)ccc12 | nt | i | nt | nt | nt | nt
Cc1ccccc1N/N=C/c1sc(=O)n(Cc2cccc(C(=O)O)c2)c1Cl | 0 | i | i | i | 25* | -10
CC1=NN(c2ccc(Br)cc2)C(=O)/C1=C/c1ccc(-c2ccccc2C(=O)O)o1 | -1 | i | -7.2* | i | i | -7
CCCCCCCCn1c(=O)c(C(=O)OC)c(N)c2ccccc21 | nt | i | i | i | 100* | nt
NC(=O)COC(=O)c1ccccc1OCc1ccc(Cl)cc1 | -11 | -25* | i | i | i | 3
